PubChem BioAssay (NCI)
This is part of a sample that, as a whole, favours compounds with a hit. Of some 83,000 tested, about 20% had one in any assay.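 How to read the values: 0–100, growth inhibition (40 = 60% inhibited); 0, no net growth; -100 to 0, cell death (-40 = 40% of starting cells died; -100 = all dead).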 A number with no mark means an inactive call. Activity calls are given as the source filed them. Rule for the calls: active = growth percent below 10; inactive = the rest.

How the values were obtained:
Assay in all cases: NCI-60 one-dose screen, 48 h (100 = growth as untreated, 0 = no growth, -100 = all killed)
NCI-H23 lung = settings: 10 µM unless noted
NCI-H226 lung = settings: 10 µM unless noted
NCI-H322M lung = settings: 10 µM unless noted
HOP-62 NSCLC = settings: 10 µM unless noted
NCI-H460 lung = settings: 10 µM unless noted
HOP-92 NSCLC = settings: 10 µM unless noted
NCI-H522 lung = settings: 10 µM unless noted
A549/ATCC NSCLC = settings: 10 µM unless noted
786-0 renal = settings: 10 µM unless noted
COLO 205 colon = settings: 10 µM unless noted
DU-145 prostate = settings: 10 µM unless noted
K-562 leukemia = settings: 10 µM unless noted
MALME-3M melanoma = settings: 10 µM unless noted
MDA-MB-231 breast = settings: 10 µM unless noted
RXF 393 renal = settings: 10 µM unless noted
SF-268 CNS = settings: 10 µM unless noted
SF-295 CNS = settings: 10 µM unless noted
SF-539 CNS = settings: 10 µM unless noted
UACC-257 melanoma = settings: 10 µM
M14 melanoma = settings: 10 µM unless noted

Row | Compound | growth (NCI-H23 lung) | growth (NCI-H226 lung) | growth (NCI-H322M lung) | growth (HOP-62 NSCLC) | growth (NCI-H460 lung) | growth (HOP-92 NSCLC) | growth (NCI-H522 lung) | growth (A549/ATCC NSCLC) | growth (786-0 renal) | growth (COLO 205 colon) | growth (DU-145 prostate) | growth (K-562 leukemia) | growth (MALME-3M melanoma) | growth (MDA-MB-231 breast) | growth (RXF 393 renal) | growth (SF-268 CNS) | growth (SF-295 CNS) | growth (SF-539 CNS) | growth (UACC-257 melanoma) | growth (M14 melanoma)
1 | CCN1C/C(=N\S(=O)(=O)c2ccccc2)N(CC)C1=S | 94.1% | 101% | 101% | 105% | 108% | 139% | 94.3% | 98.5% | 96.6% | 107% | 117% | 98.8% | 100% | 104% | 117% | 104% | 103% | 102% | 97.6% | 99%
2 | O=C(Nc1cc(Cl)cc(Cl)c1)Nc1nc2ccc([N+](=O)[O-])cc2s1 | -37.7% (active) | -9.83% (active) | 9.2% (active) | -4.21% (active) | 1.08% (active) | -6.65% (active) | 1.99% (active) | 9.1% (active) | 11% | -49.2% (active) | 16.9% | 3.25% (active) | -8.59% (active) | -0.651% (active) | -25% (active) | 15.4% | -57.2% (active) | 3.86% (active) | -14.5% (active) | -9.81% (active)
3 | COc1cc(/C=C/C(=O)c2ccc(NC(=O)COc3cccc4cccnc34)cc2)cc(OC)c1OC | 78.7% | 88.7% | 90.4% | 114% | 72.5% | 90.1% | 80.4% | 87.1% | 89% | 100% | 78.1% | 34.1% | 70.2% | 73.7% | 86.7% | 81.6% | 90.8% | 72.3% | 74.6% | 91.4%
4 | O=[N+]([O-])c1ccc(-c2nnc(SCc3ccc(O)c4ncccc34)n2-c2ccccc2)cc1 | 13.7% | 87.3% | 41.7% | 23.2% | 5.75% (active) | -24.4% (active) | 9.93% (active) | 22.4% | 30.8% | 110% | 29% | 21.2% | 19.6% | 24.8% | 16.3% | 23.6% | 5.71% (active) | 11.7% | 42.5% | 24.2%
5 | O=C1c2c(O)cc(O)cc2O[C@@H](c2ccc(O)cc2)[C@@H]1c1c(O)cc(O)c2c(=O)cc(-c3ccc(O)c(O)c3)oc12 | 92% | 76.6% | 97% | 96.3% | 112% | 104% | 97.4% | 106% | 100% | 114% | 106% | 111% | 90.7% | 111% | 112% | 101% | 108% | 95.8% | 108% | 94.8%
6 | O=c1[nH]c(CNc2ccc(NCc3c(-c4ccccc4)no[n+]3[O-])cc2)nc2c1cnn2-c1ccccc1 | 63.4% | 77.1% | 80.2% | 105% | 64.2% | 85.4% | 60.8% | 63.8% | 86% | 101% | 74.6% | 49.8% | 80% | 72.5% | 98.4% | 73.5% | 71.8% | 92.6% | 60.6% | 70.7%
7 | O=C(CSc1nnc(-c2cccs2)n1-c1ccccc1)Nc1ccc(F)cc1 | 102% | 98.3% | 97% | 109% | 103% | 89.6% | 82.4% | 99.3% | 103% | 105% | 107% | 65.4% | 97.4% | 83.1% | 97.9% | 101% | 91% | 89.9% | 103% | 99.2%
